Among all 1,900 compounds or so, about 1,600 (84%) were called active.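 The calls were made as follows: active = mean activation above a set limit taken from the primary screen (cut at about 8% in these data); inactive = the rest.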 So high a share suggests a set chosen from earlier hits. These entries were drawn from the full list.

This assay in a line: FXN GAA850 promoter activators in reporter cells, confirmation, cell-based, luminescence, HEK293 lucGAA850, triplicate (AID 588351).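 Also: 0% = DMSO wells and 100% = 10 µM SAHA wells.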 The conditions noted are these: HEK293 lucGAA850 FXN promoter luciferase reporter, 24 h; at 6 µM; active compounds read high; 100% = activation by SAHA. (In general: A reporter such as luciferase makes a cellular process visible.)
Regarding `COCCn1c(=NC(=O)c2ccccc2[N+](=O)[O-])sc2cc(S(C)(=O)=O)ccc21`, the activation was 23.4% (active).

As for `CC(C)c1cc(C(=O)N/N=C/C(Br)=C/c2ccccc2)n[nH]1`, the activation is 15.8% (active).

Regarding `CC(C)CCC(C)NC(=O)c1ccc2nccnc2c1` (centres undefined), the activation is 25.6% (active).

On to `CC1(C(=O)NCc2cccc3ccccc23)CCN1Cc1ccc(-c2ccccc2)o1` (centres undefined), for which the activation is 11.9% (active).

Consider `CC1CCc2sc3nc(N4CCN(CCO)CC4)n4ncnc4c3c2C1` (centres undefined), for which the activation is 21.9% (active).

Consider `COc1cccc(Nc2nc(N)c([N+](=O)[O-])c(NCc3ccco3)n2)c1`, for which the activation was 22.8% (active).

As for `N#CC1=C(SCc2ccc(C#N)cc2)N=C(N)C(c2nc(-c3ccccc3)cs2)C12CCCCC2` (centres undefined), the activation is 17.6% (active).

In the case of `Fc1ccccc1/C=N/Nc1cc(N2CCCCC2)ncn1`, the activation is 43.1% (active).

On to `COc1ccc(NC(=O)CSc2nc(SC)ns2)c(OC)c1`, for which the activation was 40.6% (active).

For the compound `CN(C(=O)c1cc2c(=O)n3ccccc3nc2s1)C1CCCCC1`, the activation is 37.7% (active).

In the case of `O=C(CSc1cccc2cccnc12)N/N=C/c1cccnc1`, the activation is 10.9% (active).

Consider `c1ccc(-c2cc(-c3ccccc3)[nH]n2)cc1`, for which the activation was 43% (active).

Regarding `Cc1ccc(NC(=O)c2sc3nc(N)c(C#N)cc3c2N)cc1`, the activation was 27.4% (active).

For `CC(C)(C)c1ccc(C(=O)NCc2ccco2)cc1`, the activation was 44.1% (active).

In the case of `Nc1ccc(C(=O)Nc2ccccc2N)cc1`, the activation was 55.7% (active).

With `Cc1cc(OCc2cc(C(=O)NCc3cc(C(C)C)no3)no2)cc(C)c1Cl`, the activation was 30.7% (active).

On to `O=C(NCCCn1ccnc1)c1cc(-c2ccccc2)on1`, for which the activation was 127% (active).

Turning to `CCCCc1ccc(NC(=S)N2CCCC(CO)C2)cc1` (centres undefined), the activation was 33.8% (active).

As to `CCC1(CC)Cc2ccccc2-c2nc(CCl)[nH]c(=O)c21`, the activation is 1.84% (inactive).

As for `Cn1c(CCN2CCCCCC2)nc2cc(NC(=O)Nc3ccccc3)ccc21`, the activation is 32.6% (active).

As for `COc1ccc2[nH]c(=O)c(CN(Cc3nnnn3CCc3ccccc3)CC3CCCO3)cc2c1` (centres undefined), the activation is 5.82% (inactive).

As to `COc1ccc(-n2cc(-c3ccccc3)c3c(=S)nc[nH]c32)cc1`, the activation is 11% (active).

On to `Cc1ccccc1Nc1c([N+](=O)[O-])ccc2nonc12`, for which the activation was 17% (active).

For the compound `Cc1nc(-c2ccc(F)cc2)c(CC(=O)Nc2cc(S(=O)(=O)N3CCCCC3)ccc2C)s1`, the activation is 6.94% (inactive).

Regarding `CSc1nc(N)c(C#N)c(-c2ccccc2Cl)c1C#N`, the activation is 21.1% (active).

With `CCOC(=O)c1cc2cc(C)ccc2[nH]1`, the activation is 29.5% (active).

For `Cc1ccc(-c2nc3ccccc3[nH]c2=O)cc1`, the activation was 29.2% (active).

Regarding `CN(C)[C@@H]1C(=O)C(C(N)=O)=C(O)[C@@]2(O)C(=O)C3=C(O)c4c(O)ccc(Cl)c4[C@@H](O)[C@H]3C[C@@H]12`, the activation is 15.3% (active).

With `Cc1cc(C)nc(S/C=C/C(=O)c2ccccc2)n1`, the activation is -19% (inactive).

In the case of `CCC(=O)NC(=Nc1nc2ccccc2s1)NC(=O)CC`, the activation is 38.4% (active).

In the case of `CC1(C(=O)N/N=C/c2cc3c(cc2Br)OCO3)CC1(Br)Br` (centres undefined), the activation is 15.3% (active).

`COC(=O)c1ccc(CSc2nc3ccccc3c(=O)n2-c2cccc(OC)c2)o1`: the activation is 16.6% (active).

`Cc1cc(=O)oc(C)c1C(=O)NCc1ccc(F)cc1`: the activation is 4.06% (inactive).

Regarding `N#Cc1c(N)nc2c3c(sc(=N)c2c1N)NC(=O)CC3c1ccccc1Cl` (centres undefined), the activation is 24.2% (active).

Take `COc1ccc(C2Nc3ccccc3C(=O)N2c2ccc(Cl)cc2)cc1Cn1cc([N+](=O)[O-])cn1` (centres undefined): the activation was 26.8% (active).

With `COc1ccc(Cl)cc1NC(=O)CN(C)C(=O)CCCc1c[nH]c2ccccc12`, the activation is 9.95% (active).

Regarding `O=C(CC1NCCc2ccccc21)Nc1cccc(Cl)c1` (centres undefined), the activation was 26.7% (active).

Take `CC[C@]1(C(=O)OC)[C@H]2C(=O)N(Cc3ccccc3)C(=O)[C@H]2[C@H]2CN=C(SCc3ccccc3)N21`: the activation was 6.5% (inactive).

As to `CC(C)(C)N1C(=O)[C@H]2[C@@H](c3ccc(Br)cc3)N3C(=O)N(c4cccc(Cl)c4)C(=O)[C@@]3(C)[C@H]2C1=O`, the activation was 6.82% (inactive).

The values above are taken from PubChem BioAssay AID588351 (The Scripps Research Institute Molecular Screening Center, 2011).
